An excerpt weighted towards active compounds, which were near 1% of everything screened.
PrP UTR inh = suppresses PrP 5' UTR mRNA reporter expression; inhibition, % (concentration not given with the values); 340,000 compounds, 0.35% hits; cell-based PrP 5' UTR mRNA reporter, plate reader; in the data active = inhibition above about 52%
FadD28 FP inh = inhibitors of Mycobacterium tuberculosis FadD28 bisubstrate binding | FadD28 bisubstrate probe binding, fluorescence polarization | inhibition, % at 12.5 µM | 360,000 compounds, 0.22% hits | AID 588549; in the data active = inhibition above about 8.5%, passing the limit was not always enough
Mtb hypoxia inh = Mtb hypoxia fluorescent reporter inhibition; 300,000 compounds, 0.1% hits; M. tuberculosis hypoxia-regulated fluorescent reporter, fluorescence; fluorescence inhibition, % (concentration not given with the values); in the data active = fluorescence inhibition mostly above about 23%, no sharp cut-off; inactive = mostly below about 17%
TcdB inh = TcdB glycohydrolase inhibition; P18177; AID 652162; TcdB glycohydrolase enzymatic assay, plate reader; inhibition, % at 9.99 µM; 350,000 compounds, 0.24% hits; in the data active = inhibition above about 10%
SSB-PriA inh = blocks PriA binding to SSB C-terminal tail; AlphaScreen SSBct-PriA binding, biotinylated peptide; inhibition, % at 33 µM; 430,000 compounds, 0.6% hits; AID 1272365; in the data active = inhibition mostly above about 37%, no sharp cut-off; inactive = mostly below about 20%
BioA inh = blocks M. tuberculosis BioA enzyme activity; purified M. tuberculosis BioA enzyme, plate reader; inhibition, % at 9.99 µM; 360,000 compounds, 0.096% hits; AID 602481; in the data active = inhibition above about 40%
Large screens that a line does not name were inactive.

CCC(=O)NC1CC2CCCC(C1)N2Cc1ccc(C)cc1 (stereo unspecified)	none
Cc1cc(C(=O)CCC(=O)N2CCN(c3ccccc3F)CC2)c(C)s1	none (no result: BioA inh)
Oc1[nH]c2ccc(Br)cc2c1N=NC(=S)N1CCOCC1	Mtb hypoxia inh 38.5
Cc1nnc(NC(=O)CSc2ncc(-c3ccccc3)[nH]2)s1	none
CCCCn1c(NC(=O)c2ccccc2Cl)c(C#N)c2nc3ccccc3nc21	none (no result: TcdB inh)
CC(C)c1cc(C(C)C)c(C(C)C)c([N+](=O)[O-])c1N	SSB-PriA inh 35.0 (no result: PrP UTR inh, FadD28 FP inh, Mtb hypoxia inh, TcdB inh, BioA inh)
O=C(CNC(=O)c1ccco1)OC(C(=O)c1ccccc1)c1ccccc1 (stereo unspecified)	none (no result: Mtb hypoxia inh, TcdB inh)
COC(=O)N=Nc1c(O)[nH]c2ccc(Br)cc12	none
NC(=O)c1ccccc1OCC#CCNC(=O)c1cc2ccccc2o1	none (no result: PrP UTR inh, FadD28 FP inh, Mtb hypoxia inh, TcdB inh, BioA inh)
O=C(Nc1ccccc1F)c1cc(C2CCN(C(=O)c3cccs3)CC2)[nH]n1	none (no result: PrP UTR inh, FadD28 FP inh, Mtb hypoxia inh, TcdB inh, BioA inh)
CC(=O)NC1(C(F)(F)F)C(=O)Nc2c1c(=O)n(C)c(=O)n2C (stereo unspecified)	none (no result: Mtb hypoxia inh, TcdB inh)
C/C(=N\OCC(=O)Nc1nc2ccccc2s1)c1ccccc1	TcdB inh 10 (no result: Mtb hypoxia inh, SSB-PriA inh, BioA inh)
CCC(Sc1ccc2nnc(-c3ccccn3)n2n1)C(=O)O (stereo unspecified)	SSB-PriA inh 103 (no result: PrP UTR inh, FadD28 FP inh, Mtb hypoxia inh, TcdB inh, BioA inh)
CCOC(=O)N1CCN=C1SCc1ccc(Cl)c(Cl)c1	TcdB inh 12
C/C(=N\NC(=O)c1ccc(F)cc1)c1ccccn1	none (no result: Mtb hypoxia inh, SSB-PriA inh, BioA inh)
CCN(CC)C(=O)c1ccc2c(c1)C1C=CCC1C(C(=O)O)N2 (stereo unspecified)	FadD28 FP inh 12 (no result: Mtb hypoxia inh)
N#CC1=C(N)N(c2ccccc2)C(c2ccco2)C1(C#N)C#N (stereo unspecified)	FadD28 FP inh 15 (no result: TcdB inh)
O=C(OCC#CCSc1nnc(-c2ccc(Br)cc2)o1)c1cccs1	Mtb hypoxia inh 41 (no result: BioA inh)
Nc1nc(-c2csc(N)n2)cs1	SSB-PriA inh 46 (no result: PrP UTR inh, FadD28 FP inh, Mtb hypoxia inh, TcdB inh, BioA inh)
CCc1cccc2cc3c(N)c(C(=O)Nc4ccc(S(=O)(=O)N5CCCC5)cc4)sc3nc12	none (no result: Mtb hypoxia inh, TcdB inh)
CCOc1ccc(-c2ccc(/C=C3/C(=N)N4C(C)=CSC4=NC3=O)o2)c([N+](=O)[O-])c1	none
CC(=NNC(=O)c1ccccc1Cl)c1ccccn1	none (no result: PrP UTR inh, FadD28 FP inh, TcdB inh, BioA inh)
O=C(O)c1cc(-c2ccc(/C=C3\NC(=O)N(c4ccc(Cl)cc4)C3=O)o2)ccc1Cl	FadD28 FP inh 10 (no result: BioA inh)
CCCN1CCCc2cc(CCNS(=O)(=O)c3cccc(Cl)c3)ccc21	SSB-PriA inh 64 (no result: PrP UTR inh, FadD28 FP inh, Mtb hypoxia inh, TcdB inh, BioA inh)
COc1cccc(NC(=O)NNC(=O)COc2ccc3ccccc3c2)c1	none
COc1cccc2[nH]c(-c3ccccn3)nc12	none (no result: PrP UTR inh, FadD28 FP inh, Mtb hypoxia inh, SSB-PriA inh, BioA inh)
NC(=O)c1ccccc1OCC#CCNC(=O)COc1ccccc1F	none (no result: PrP UTR inh, FadD28 FP inh, Mtb hypoxia inh, TcdB inh, BioA inh)
CCc1cc2c(=O)[nH]c(N3CCCC3)nc2s1	none (no result: Mtb hypoxia inh, TcdB inh, BioA inh)
CCC(=O)N1C[C@H](C)[C@@H](OC)CN(C)C(=O)c2cc(NC(=O)Nc3cccc(F)c3)ccc2OC[C@H]1C	none (no result: PrP UTR inh, FadD28 FP inh, Mtb hypoxia inh, SSB-PriA inh)
CC(C)c1cc(NCCOCCO)n2c(nc3ccccc32)c1C#N	SSB-PriA inh 39 (no result: BioA inh)
CCc1nnc(NC(=O)CSc2ncc(-c3ccccc3)[nH]2)s1	none
Cc1ccc2nc(SCC(=O)c3c[nH]c4ccccc34)[nH]c2c1	none (no result: BioA inh)
CC(C)(C)NC(=S)Nc1ccc(Br)cc1	none (no result: TcdB inh)
CC1=C(C(=O)Nc2ccccc2)C(c2ccc(C)cc2)N=C(Nc2nc3ccccc3o2)N1 (stereo unspecified)	Mtb hypoxia inh 37 (no result: TcdB inh)
CCOC(=O)CSc1ccc2nnc(-c3ccccn3)n2n1	SSB-PriA inh 90 (no result: PrP UTR inh, FadD28 FP inh, Mtb hypoxia inh, TcdB inh, BioA inh)
CCc1cc2c(=O)[nH]c(-c3ccccn3)nc2s1	SSB-PriA inh 66
Cn1c(NCc2ccccc2F)nc2cc(-c3ccccc3)sc2c1=O	none (no result: PrP UTR inh, Mtb hypoxia inh, SSB-PriA inh)
COc1ccc(OCC(=O)Nc2nccs2)cc1	none
COc1ccccc1-n1cnc2cc(NS(=O)(=O)c3ccc(Br)cc3)ccc21	SSB-PriA inh 41.4
Cc1cc(C(=O)Nc2cccc3c2O[C@@H](CN(C)S(=O)(=O)c2ccccc2)[C@@H](C)CN([C@H](C)CO)C3=O)n(C)n1	none (no result: PrP UTR inh, FadD28 FP inh, Mtb hypoxia inh, SSB-PriA inh)
Cc1cccc(N2CC(O)=C(c3nc4ccccc4n3C)C2=N)c1	none (no result: TcdB inh)
C=CCNC(=S)Nc1sc2c(c1C(=O)OCC)CC(C(C)C)OC2 (stereo unspecified)	SSB-PriA inh 60 (no result: TcdB inh)
CCCc1cc(NCCOCCO)n2c(nc3ccccc32)c1C#N	none (no result: PrP UTR inh, Mtb hypoxia inh, SSB-PriA inh)
O=C(Nc1ccc(Nc2ccccc2)cc1)c1ccccc1	none (no result: PrP UTR inh, FadD28 FP inh, BioA inh)
COc1ccc(C(=O)NN=C(C)c2ccccn2)cc1OC	SSB-PriA inh 83 (no result: PrP UTR inh, FadD28 FP inh, Mtb hypoxia inh, TcdB inh, BioA inh)
C=CCOC(=O)C1=C(C)NC(=O)NC1c1ccc(Cl)cc1 (stereo unspecified)	SSB-PriA inh 102
O=C(CSc1nc2ccccc2[nH]1)c1c[nH]c2ccccc12	SSB-PriA inh 64.7
CCC(=NCCO)c1c(O)n(C2CCCCC2)c(=O)[nH]c1=O	none (no result: TcdB inh)
Cc1nc2ccc3nc(NC(=O)c4ccc(Cl)cc4)sc3c2s1	none (no result: PrP UTR inh, FadD28 FP inh, Mtb hypoxia inh, TcdB inh, BioA inh)
Nc1nnc(CC(=O)N/N=C/c2cc([N+](=O)[O-])cc(Br)c2O)s1	FadD28 FP inh 37 (no result: Mtb hypoxia inh, SSB-PriA inh, BioA inh)
O=C(N/N=C/c1cc(Br)cs1)c1ccncc1	none (no result: PrP UTR inh, FadD28 FP inh, Mtb hypoxia inh, TcdB inh, BioA inh)
O=C(CSc1ncc(-c2ccccc2)[nH]1)Nc1nc2ccccc2s1	SSB-PriA inh 37 (no result: PrP UTR inh, FadD28 FP inh, Mtb hypoxia inh, TcdB inh, BioA inh)
C=CC[C@@H](CC/C=C/C=C/CC/C=C\[C@@H]1CSC([C@@H]2C[C@@H]2C)=N1)OC	PrP UTR inh 56 (no result: TcdB inh)
CCOc1ccc(S(=O)(=O)NCc2ccccc2Cl)cc1C(N)=O	TcdB inh 19.6 (no result: BioA inh)
